Compound activity deposited in PubChem BioAssay by Center for Chemical Genomics, University of Michigan.
Dicer inh: blocks human Dicer maturation of pre-miR-21; hit rate 6% among 47,000; z-score at 25 µM; AID 1347074; cat-ELCCA pre-miR-21 Dicer processing, chemiluminescence; stronger effect = higher value; in the data active means z-score above about 3, passing the limit was not always enough;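 further: plate controls were vehicle for no effect and no enzyme for full effect; higher signal means more uncleaved substrate so more Dicer inhibition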
Target sequence (Q9UPY3 whole entry, looked up): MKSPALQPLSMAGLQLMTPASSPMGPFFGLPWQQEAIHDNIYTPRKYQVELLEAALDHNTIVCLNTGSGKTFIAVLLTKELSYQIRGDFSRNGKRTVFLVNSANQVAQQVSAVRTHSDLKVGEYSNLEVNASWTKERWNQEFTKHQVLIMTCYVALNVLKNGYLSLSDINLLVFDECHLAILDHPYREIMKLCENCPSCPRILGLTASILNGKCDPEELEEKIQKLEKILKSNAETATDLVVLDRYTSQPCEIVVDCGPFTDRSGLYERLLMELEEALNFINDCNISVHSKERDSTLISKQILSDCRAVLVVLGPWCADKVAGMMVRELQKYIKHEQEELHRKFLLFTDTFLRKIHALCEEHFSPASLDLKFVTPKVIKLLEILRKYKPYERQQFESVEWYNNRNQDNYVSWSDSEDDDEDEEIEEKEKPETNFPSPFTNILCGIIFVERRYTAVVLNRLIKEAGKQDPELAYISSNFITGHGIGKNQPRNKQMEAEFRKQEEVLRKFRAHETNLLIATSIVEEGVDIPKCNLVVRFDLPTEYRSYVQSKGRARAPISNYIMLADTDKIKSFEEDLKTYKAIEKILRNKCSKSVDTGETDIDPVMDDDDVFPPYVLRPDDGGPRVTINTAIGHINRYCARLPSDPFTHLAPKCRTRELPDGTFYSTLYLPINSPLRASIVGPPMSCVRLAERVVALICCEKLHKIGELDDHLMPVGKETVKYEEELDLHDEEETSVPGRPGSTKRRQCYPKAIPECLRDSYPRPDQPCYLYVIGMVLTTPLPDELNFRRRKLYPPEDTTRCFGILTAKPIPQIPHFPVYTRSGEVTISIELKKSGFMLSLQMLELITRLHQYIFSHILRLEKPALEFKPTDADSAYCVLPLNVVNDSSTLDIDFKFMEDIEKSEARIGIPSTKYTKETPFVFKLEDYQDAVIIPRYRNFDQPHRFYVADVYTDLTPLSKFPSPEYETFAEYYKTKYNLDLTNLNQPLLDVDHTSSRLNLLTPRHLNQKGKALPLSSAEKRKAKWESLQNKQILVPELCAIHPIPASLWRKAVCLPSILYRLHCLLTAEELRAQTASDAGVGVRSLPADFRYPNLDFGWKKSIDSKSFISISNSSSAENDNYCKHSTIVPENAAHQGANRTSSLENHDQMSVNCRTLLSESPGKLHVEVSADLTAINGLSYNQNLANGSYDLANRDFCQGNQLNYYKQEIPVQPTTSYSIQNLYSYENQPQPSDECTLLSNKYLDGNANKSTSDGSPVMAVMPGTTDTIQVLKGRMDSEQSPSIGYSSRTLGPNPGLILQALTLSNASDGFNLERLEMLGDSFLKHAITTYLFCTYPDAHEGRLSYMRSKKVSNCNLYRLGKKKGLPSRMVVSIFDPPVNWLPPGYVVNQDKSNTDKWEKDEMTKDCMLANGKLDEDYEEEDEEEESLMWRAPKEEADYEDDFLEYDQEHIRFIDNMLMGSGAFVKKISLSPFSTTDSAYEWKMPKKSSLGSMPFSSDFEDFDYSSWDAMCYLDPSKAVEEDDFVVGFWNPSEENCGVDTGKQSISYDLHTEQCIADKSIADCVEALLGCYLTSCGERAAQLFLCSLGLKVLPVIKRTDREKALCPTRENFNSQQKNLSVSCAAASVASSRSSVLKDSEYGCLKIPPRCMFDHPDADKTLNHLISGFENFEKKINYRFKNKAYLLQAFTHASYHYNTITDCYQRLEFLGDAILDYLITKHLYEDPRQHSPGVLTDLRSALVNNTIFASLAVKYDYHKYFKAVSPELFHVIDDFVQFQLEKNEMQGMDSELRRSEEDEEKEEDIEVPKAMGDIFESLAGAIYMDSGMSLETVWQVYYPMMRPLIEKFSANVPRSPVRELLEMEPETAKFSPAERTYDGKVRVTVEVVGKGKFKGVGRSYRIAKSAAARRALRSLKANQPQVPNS
* = called active by the depositor. Only a selection was taken, and hits are over-represented in it overall.

SMILES	Dicer inh
O=C1C(=O)N(Cc2cccnc2)C(c2ccc(Br)cc2)/C1=C(\O)c1ccc(F)cc1 (configuration not stated)	1.3
O=c1oc(-c2ccc(-c3ccccc3)cc2)nc2ccccc12	0.22
O=C1CC2(CCCC2)C(=O)N1c1ccc(S(=O)(=O)N2CCN(Cc3c(F)cccc3Cl)CC2)cc1Cl	-0.17
Cc1ccc(-n2nnnc2SCC(=O)C(C)(C)C)c(C)c1	2
CCOC(=O)c1c(COc2ccccc2)oc2ccc(O)cc12	1.5
CCN(CC)CCn1c(NCc2ccccn2)nc2ccccc21	1.7
CN(C)S(=O)(=O)N(CC(=O)Nc1ccc(F)cc1F)c1ccccc1	-1.6
Cn1c(COC(=O)c2sc3ccccc3c2Cl)nc2ccccc21	-1.4
N#Cc1c(S/C=C(\O)c2ccccc2)nc2c(c1C(F)(F)F)CCCC2	1.2
COc1ccc(/C=C/c2nn3c(-c4ccccc4Cl)nnc3s2)cc1	2.3
Cc1nn(C(C)(C)C)c(NC(=O)c2ccc(Cl)cc2Cl)c1Br	3.3*
N#CC1=C(Nc2ccccc2Cl)SC(c2c(Cl)cccc2Cl)NC1=O (configuration not stated)	1.2
CCOC(=O)c1c(N)n(-c2cc(C)ccc2C)c2nc3ccccc3nc12	-3.1
CC1(C)SC(C(=O)O)N[C@H]1C(=O)O (some centres not stated)	3.1*
CCOC(=O)C1CCN(/C=C(\C#N)S(=O)(=O)c2ccc(Cl)cc2)CC1	1.8
NS(=O)(=O)c1ccc(CNC2CC(=O)N(c3ccc(Br)cc3)C2=O)cc1 (configuration not stated)	22
CSc1nsc(SCC(=O)N2CCCc3ccccc32)n1	-1.6
Cc1c(/C=N/NC(=O)NCc2ccccc2)sc2ccccc12	5.4*
Cc1c(C)c(C)c(S(=O)(=O)Oc2ccccc2N2CC(C)OC(C)C2)c(C)c1C (configuration not stated)	0.29
CC(C)NC(=O)Nc1n[nH]c(Nc2ccc(Cl)cc2)n1	12*
COc1ccc(C(=O)CC(=O)c2cc(Cl)ccc2O)cc1OC	-0.7
C=CCNc1nc(SCc2ccc(Cl)cc2)nc2sc3c(c12)CCN(C)C3	0.24
Cc1nccc(-c2cccc(NS(=O)(=O)c3cc(C(F)(F)F)cc(C(F)(F)F)c3)c2)n1	-0.98
COc1cc(C(Nc2cc(C)ccn2)c2ccc3cccnc3c2O)ccc1O (configuration not stated)	11*
O=C(C1CC1)N1c2ccccc2Sc2ccccc21	1.2
SMILES	Dicer inh
C=CCN1C(=O)C(O)(CC(=O)c2ccc(C)cc2)c2ccccc21 (configuration not stated)	-0.13
CCOC(=O)c1ccc2c(c1)[C@@H]1C=CC[C@@H]1[C@H](c1ccc(C(=O)O)cc1)N2	0.06
O=C1CC(N2CCN(c3ccccn3)CC2)C(=O)N1c1ccc(F)cc1 (configuration not stated)	0.49
COC(=O)/C=C1/NCC(OC(=O)c2ccc(C(C)(C)C)cc2)CNC1=O (configuration not stated)	4.4*
Cn1c(=O)c2c(-c3ccccc3)n3c4ccccc4nc(-c4ccncc4)c3c2n(C)c1=O	0.25
Cc1cc(C(F)(F)F)n2nc(-c3ccc(C(C)(C)C)cc3)cc2n1	-1.8
COc1ccc(C(=O)Cn2c3ccccc3n3ncnc23)cc1	1.9
CC1=C(C(=O)OCCc2ccccc2)C(c2ccc(C)cc2)C2=C(CCCC2=O)N1 (configuration not stated)	0.5
C=C1SC(Nc2cc(OC)cc(OC)c2)=NC1(C)C	15*
CCc1ccc(Cc2cn3cc(-c4ccccc4)nc3s2)cc1	-0.59
COC(=O)CCC(=O)c1cc(C(C)(C)C)sc1C(C)(C)C	0.41
CCN1C(=O)C2(/C(=C(/O)c3ccc(C)c(F)c3)C(=O)C(=O)N2CCN2CCOCC2)c2ccccc21 (configuration not stated)	-1.4
CCSCCOC(=O)C1=C(C)NC2=C(C(=O)CCC2)C1c1ccc(-c2ccccc2)cc1 (configuration not stated)	-0.43
Cc1ccc(S(=O)(=O)NNc2c(Cl)cc(Cl)cc2Cl)cc1	0.84
CCCSc1sc(C(=O)OC)c2c1C(=O)CC(C)(C)C2	-0.81
Oc1ccccc1CNc1nc2c(s1)CCc1ccccc1-2	4.3*
O=C(Nc1nc2c(s1)Cc1ccccc1-2)c1ccc(F)c(Cl)c1	1.2
C=CCSc1nnc2[nH]c(=O)cc(N)n12	5.2*
COc1ccccc1NC(=S)N/N=C/c1ccco1	1.4
COC(=O)C1=C(C)NC2=C(C(=O)CC(C)(C)C2)C1c1cccc(Cl)c1 (configuration not stated)	-0.94
OCCSc1nc2ccccc2n1CCOc1ccccc1	3.9*
COC(=O)c1sc(N2C(=O)C(O)=C(C(=O)c3cccs3)C2c2ccc(C(C)C)cc2)nc1C (configuration not stated)	2.4
CCN1C(=O)C2(/C(=C(/O)c3ccc4c(c3)CC(C)O4)C(=O)C(=O)N2CCOC)c2ccccc21 (configuration not stated)	1.1
COC(=O)c1c(C)nn(-c2ccccn2)c1-c1cc(C)on1	0.6
CS(=O)(=O)N1CCN(CC(O)Cn2c3ccccc3c3ccccc32)CC1 (configuration not stated)	1.4
SMILES	Dicer inh
O=C(CCc1nc2ccccc2[nH]c1=O)OCc1ccc(Br)cc1	1.6
COC(=O)c1ccc2ncccc2c1	-0.59
COC(=O)c1sc(SC)c(C(C)=O)c1C	0.17
Cc1ccc(SC(=O)N2CCOCC2)cc1	-0.58
O=C1/C(=C/c2ccncc2)COc2ccccc21	-1
Cc1ccc(CSc2n[nH]c(=O)n2-c2ccc(C(C)(C)C)cc2)cc1	-1
CN1CCN(CCCCC(=O)O)CC1	4*
CCNc1c2c(nc3ccccc13)CC(C)(C)CC2=O	3*
c1ccc(Oc2nc(-c3ccncc3)nc3ccccc23)cc1	0.72
Cc1[nH]nc(N/N=C/c2ccccc2Cl)c1C(=O)O	2.9
CC1CCC2C(=O)N(c3cccc4ccccc34)C(=O)C2C1 (configuration not stated)	0.07
O=C1CSC(c2ccc(C(F)(F)F)cc2)N1CCN1C(=O)CSC1c1ccc(C(F)(F)F)cc1 (configuration not stated)	0.64
CCCOc1ccc(N2C(=O)CC(SCC(N)C(=O)OCC)C2=O)cc1 (configuration not stated)	-0.88
COC(=O)CCCN1C(=O)c2cccc3cccc(c23)C1=O	3.6*
Cc1ccc2oc(NC(=O)N3CCOCC3)cc(=O)c2c1	-0.18
COc1ccc(C2Nc3ccc4ccccc4c3C3=C2C(=O)CCC3)cc1OC (configuration not stated)	4.5*
NNC(=S)Nc1ccccc1Cl	1.4
O=C(CCCOc1ccccc1)NC1CCSC1=O (configuration not stated)	0.4
Nc1ncnc(Nc2cc(C(F)(F)F)ccc2Cl)n1	1.6
CC(C)(C)c1ccc(Oc2c(C(F)(F)F)oc3c(CN4CCOCC4)c(O)ccc3c2=O)cc1	-0.31
Cn1[nH]c(Nc2ccccc2Cl)c(N=Nc2ccc(C(F)(F)F)cc2)c1=O	-2
Cn1ccnc1Sc1cnc(SCC(=O)c2ccc(Cl)cc2)nc1-c1ccccc1	-1.8
Cn1nccc1NC(=O)CC1(CC(=O)O)CCCCC1	0.01
Cc1cccc(S(=O)(=O)Nc2ccc(-c3cn4cccc(C)c4n3)cc2)c1	10
COc1ccc(C2c3c(oc4ccccc4c3=O)C(=O)N2c2ccccn2)cc1 (configuration not stated)	4.1*
SMILES	Dicer inh
Oc1ccccc1/C=N/NC(=S)NC1CC2CC1C1C=CCC21 (configuration not stated)	3.8*
CCOC(=O)/C(C#N)=C/c1ccc(C)o1	1.6
Cc1cc(-c2ccccc2)nc2c1/C(=N\O)CC(C)(C)C2	-0.42
O=C(NNC(=S)Nc1ccc(F)cc1)c1ccccc1Cl	4.7*
O=C(NNc1ccc(F)cc1)c1cc(OCC(F)(F)F)nc(OCC(F)(F)F)c1	2.6
O=C(N[C@@H]1C[C@H]2CC[C@@H]1C2)c1ccc(C2SCC(=O)N2CCc2ccccc2)cc1 (some centres not stated)	1.4
O=C(CN1CCc2ccccc21)N1CCc2ccccc21	0.26
COC(=O)/C(C#N)=C/c1ccc(Cl)cc1	-0.7
CC(C)c1nnc(NC(=O)Cn2c(=O)oc3ccccc32)s1	0.6
